Source: PubChem BioAssay (NCATS)
Records with an inconclusive call do not appear. The source made the active and inactive calls. Unless noted, calls come from the whole dose curve; as a rule, active = well fitted curve in the direction sought with a large enough effect; inconclusive = small, poorly fitted or top-dose-only effect, or another doubt; inactive = no such curve, though single readings can be large; an effect the other way counts as inactive or inconclusive.

Tests used:
[1] = Confirmation and Secondary Assay for Modulators of Hemoglobin Beta Chain Splicing at IVS2 654 locus (AID 910);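 note: HeLa cells stably carrying EGFP split by mutant beta-globin IVS2-654 intron; % of control where 0% means no effect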
Procedure, shortened: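 HeLa cells stably expressing EGFP interrupted by β-globin IVS2-654 intron, seeded overnight in Opti-MEM/2% FCS, then treated 2 days at 37 °C. Restored splicing read as total peak GFP intensity per well by laser scanning cytometry (488 nm excitation, 500–520 nm emission); 500 nM antisense PNA as control.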

[2] = Confirmation and Secondary Assay for Modulators of Hemoglobin Beta Chain Splicing at IVS2 705 locus (AID 930);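 note: HeLa cells stably expressing the EGFP-705 splicing reporter; GFP fluorescence per well restored by corrected splicing of the IVS2-705 intron in EGFP; series mostly up to about 46 µM; % of control where 0% means no effect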
Procedure, shortened: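 Assay measures total GFP intensity per well in HeLa EGFP-705 cells after 2 days with compound; mis-splicing normally truncates EGFP, so fluorescence indicates corrected splicing.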

[3] = qHTS Assay for Identification of Small Molecule Agonists for Hypoxia Response Element Signaling Pathway (AID 914; active = well fitted activation curve with a large enough effect in the signal ratio, with a control signal flat, not every such curve was filed as active; the % refers to the signal ratio; note: % of control where 0% means no effect); settings: ME-180 (cervical carcinoma) HRE-bla reporter, beta-lactamase ratio, CoCl2, 17 h; stronger effect = higher value
Procedure, shortened: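 Compounds in a titration series were added to ME-180 reporter cells alongside an EC50 level of CoCl2. After 17 hours, beta-lactamase activity was read as the 460nm/530nm emission ratio of CCF4, giving AC50 values.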

[4] = target: Cytochrome P450 2C19 (Homo sapiens) (UniProt P33261); experiment: qHTS Assay for Inhibitors and Substrates of Cytochrome P450 2C19 (AID 899); note: potency is the fitted concentration of half-maximal effect; nearly all actives have a fitted effect of over 60% in size
Cytochrome P450 2C19 (Homo sapiens), sequence (P33261 whole entry, looked up): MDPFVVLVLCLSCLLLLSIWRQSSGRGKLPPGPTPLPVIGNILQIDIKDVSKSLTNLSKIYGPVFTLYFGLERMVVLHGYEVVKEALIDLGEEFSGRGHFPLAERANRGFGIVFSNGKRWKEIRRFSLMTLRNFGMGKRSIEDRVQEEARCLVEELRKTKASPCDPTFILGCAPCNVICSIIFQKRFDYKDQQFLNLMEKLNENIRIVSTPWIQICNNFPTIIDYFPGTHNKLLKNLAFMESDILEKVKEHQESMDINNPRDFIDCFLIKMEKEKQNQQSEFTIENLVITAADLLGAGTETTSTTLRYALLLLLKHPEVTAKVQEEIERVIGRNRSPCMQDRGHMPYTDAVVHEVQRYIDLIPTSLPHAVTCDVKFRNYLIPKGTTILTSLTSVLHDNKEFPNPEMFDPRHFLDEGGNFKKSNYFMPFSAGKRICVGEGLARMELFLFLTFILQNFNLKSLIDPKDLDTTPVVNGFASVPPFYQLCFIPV
Procedure, shortened: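 Luminescent read-out of luciferin formed from Luciferin-H EGE (10uM, equal to KM). Enzyme 5nM in 50mM KPO4; compound added, 10 min at 37C, then NADPH regenerating system for 60 min at 37C. Full inhibition defined by 57uM ketoconazole.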

[5] = qHTS Assay for Identification of Small Molecule Agonists for Thrombopoietin (TPO) Signaling Pathway (AID 917); note: % is set by controls: 0 for no effect and ±100 for the full control effect
Procedure, shortened: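 Cell-based luciferase reporter screen. Mouse Ba/F3 line stably expressing human TPO receptor; IL-3 removed overnight before plating. Co-treatment with compound and EC50 TPO (26 pM), 24 hrs at 37 C, then luminescence.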

[6] = target: Muscarinic acetylcholine receptor M1 (Rattus norvegicus) (UniProt P08482); experiment: qHTS Assay for Antagonists of Acetylcholine Muscarinic M1 Receptor: Kinetic Measurement of Intracellular Calcium Response (AID 943);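 note: Fluo-4 calcium signal as peak divided by basal fluorescence over 4 min; series mostly up to about 35 µM; nearly all actives have a fitted effect of over 75% in size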
Muscarinic acetylcholine receptor M1 (Rattus norvegicus), sequence (P08482 whole entry, looked up): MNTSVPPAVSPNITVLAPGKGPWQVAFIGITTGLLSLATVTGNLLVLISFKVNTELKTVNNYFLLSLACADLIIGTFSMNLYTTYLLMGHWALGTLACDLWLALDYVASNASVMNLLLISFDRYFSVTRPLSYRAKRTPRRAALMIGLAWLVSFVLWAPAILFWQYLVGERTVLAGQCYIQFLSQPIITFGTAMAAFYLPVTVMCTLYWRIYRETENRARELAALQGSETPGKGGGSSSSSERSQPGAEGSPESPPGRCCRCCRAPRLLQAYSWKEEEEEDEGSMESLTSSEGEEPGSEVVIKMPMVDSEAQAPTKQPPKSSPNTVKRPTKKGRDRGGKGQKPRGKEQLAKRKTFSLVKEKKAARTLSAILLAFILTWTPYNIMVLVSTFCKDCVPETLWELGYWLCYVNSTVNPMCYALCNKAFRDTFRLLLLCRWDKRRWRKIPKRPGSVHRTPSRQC
Procedure, shortened: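 Read-out: peak over basal Fluo-4 fluorescence, kinetic at 1 Hz for 4 min after EC80 carbachol (100 nM final). Rat M1-CHO cells, dye loaded 1 h at 37C, compound added 10 min before agonist.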

[7] = target: Pyruvate kinase (Leishmania mexicana) (UniProt Q27686); experiment: qHTS Validation Assay for Inhibitors of Leishmania Mexicana Pyruvate Kinase (AID 945);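 note: 0% = DMSO only neutral control wells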
Pyruvate kinase (Leishmania mexicana), sequence (Q27686 2-499 E452W): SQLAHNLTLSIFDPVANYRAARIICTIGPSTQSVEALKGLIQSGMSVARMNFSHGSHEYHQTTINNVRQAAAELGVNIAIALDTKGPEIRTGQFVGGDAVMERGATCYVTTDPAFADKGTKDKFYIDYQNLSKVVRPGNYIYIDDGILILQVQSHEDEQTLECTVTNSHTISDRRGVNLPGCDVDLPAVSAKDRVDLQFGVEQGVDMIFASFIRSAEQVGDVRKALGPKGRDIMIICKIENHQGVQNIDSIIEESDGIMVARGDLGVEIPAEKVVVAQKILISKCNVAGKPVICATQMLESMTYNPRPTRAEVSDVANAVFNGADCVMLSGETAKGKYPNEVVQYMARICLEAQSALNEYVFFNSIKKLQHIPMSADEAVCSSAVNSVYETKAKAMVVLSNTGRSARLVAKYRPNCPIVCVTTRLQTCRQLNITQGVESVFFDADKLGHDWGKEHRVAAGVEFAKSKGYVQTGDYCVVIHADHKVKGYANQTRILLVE
Procedure, shortened: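 Pyruvate kinase activity of E451W LmPYK (0.2 nM) was followed as ATP output after 1 h at room temperature with 0.5 mM PEP and 0.1 mM ADP, detected by PKLight luminescence.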

[8] = target: Pyruvate kinase PKM (Homo sapiens) (UniProt P14618); experiment: qHTS Assay for Activators of Human Muscle Pyruvate Kinase (AID 954; active = well fitted curve in the direction sought with a large enough effect, not every such curve was filed as active;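 note: 0% = uninhibited enzyme and -100% = no enzyme or full thiadiazolimine inhibition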)
Pyruvate kinase PKM (Homo sapiens), sequence (P14618 whole entry, looked up): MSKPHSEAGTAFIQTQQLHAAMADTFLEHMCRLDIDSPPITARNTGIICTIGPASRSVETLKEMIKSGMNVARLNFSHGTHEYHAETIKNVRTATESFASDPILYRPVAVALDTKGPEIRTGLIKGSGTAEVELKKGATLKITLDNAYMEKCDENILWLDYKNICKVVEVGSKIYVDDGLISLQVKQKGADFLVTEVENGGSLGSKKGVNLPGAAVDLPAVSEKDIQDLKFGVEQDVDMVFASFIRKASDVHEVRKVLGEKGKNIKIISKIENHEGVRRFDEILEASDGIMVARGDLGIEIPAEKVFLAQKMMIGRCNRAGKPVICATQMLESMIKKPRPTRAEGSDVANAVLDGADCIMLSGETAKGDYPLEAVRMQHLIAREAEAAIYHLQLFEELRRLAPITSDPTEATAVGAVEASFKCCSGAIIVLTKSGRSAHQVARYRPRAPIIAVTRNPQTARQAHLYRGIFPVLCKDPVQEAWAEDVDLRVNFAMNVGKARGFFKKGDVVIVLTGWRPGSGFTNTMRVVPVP
Procedure, shortened: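 Compound pinned into substrate mix (0.5 mM PEP, 0.1 mM ADP), then 0.1 nM PKM2 added; 1 h, RT. Stop/detection luciferase reagent added, luminescence read. Normalized to no-inhibition and no-enzyme or reference-inhibitor controls.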

[9] = target: Alpha-galactosidase (Coffea arabica) (UniProt Q42656); experiment: Counterscreen for Glucocerebrosidase Inhibitors: qHTS Assay for Coffee Bean alpha-Galactosidase at pH 4.5 (AID 957);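 note: series mostly up to about 77 µM; plate controls were enzyme alone for no effect and no enzyme for full effect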
Alpha-galactosidase (Coffea arabica), sequence (Q42656 whole entry, looked up): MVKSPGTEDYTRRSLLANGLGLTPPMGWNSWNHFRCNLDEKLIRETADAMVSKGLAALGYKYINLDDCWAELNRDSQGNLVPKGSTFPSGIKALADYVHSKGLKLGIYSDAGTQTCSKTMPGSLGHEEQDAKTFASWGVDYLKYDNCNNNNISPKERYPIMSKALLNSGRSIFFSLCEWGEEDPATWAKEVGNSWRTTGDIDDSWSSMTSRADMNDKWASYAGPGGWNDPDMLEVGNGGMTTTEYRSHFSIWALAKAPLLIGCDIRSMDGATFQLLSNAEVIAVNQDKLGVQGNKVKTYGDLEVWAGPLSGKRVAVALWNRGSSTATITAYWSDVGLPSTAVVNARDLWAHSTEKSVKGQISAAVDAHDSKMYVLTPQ
Procedure, shortened: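 Fluorogenic read-out: 4-methylumbelliferone at Ex 365/Em 440 nm after NaOH/glycine stop (pH 10). Enzyme 2 nM, 4-MU-alpha-galactoside 80 uM, citrate buffer pH 4.5, 20 min RT; normalized to no-enzyme and enzyme controls.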

[10] = Cell Viability - LYMP2-001 (AID 921);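 note: series mostly up to about 92 µM; cells exposed to compound for 24 h at 37 °C; 0% = DMSO only and full inhibition = tetraoctylammonium bromide control wells; nearly all actives have a fitted effect of over 70% in size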
Procedure, shortened: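 Steps: seed 2500 lymphoblastoid cells/well; 5 hr, 37 C; add compound; 24 hr, 37 C; CellTiter-Glo reagent, 30 min room temperature; read luminescence. Concentration-response modeled by Hill equation for AC50.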

[11] = MultiTox-Fluor Cytotoxicity Assay - LYMP1-001 - Dead Cells (AID 946);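 note: 0% = DMSO and 100% = tetraoctylammonium bromide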
Procedure, shortened: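 LYMP1-001 lymphoblastoid cells (2500/well) treated 16 h at 37 C. Dead-cell protease cleavage of bis-AAF-R110 read at Ex/Em 485/520. Normalized to DMSO and 15 uM tetraoctylammonium bromide; AC50 from Hill fits.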

[12] = MultiTox-Fluor Cytotoxicity Assay - LYMP1-001 - Live Cells (AID 947);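 note: 0% = DMSO only and full inhibition = tetraoctylammonium bromide control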
[13] = Cell Viability - LYMP1-002 - Assay at 16 hr (AID 948);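 note: 0% = DMSO alone and full effect = 92 µM tetraoctylammonium bromide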
Procedure, shortened: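 Seed 2500 LYMP1-002 cells per well in complete medium and hold 5 hr at 37 C. Add compound across a concentration series and incubate 16 hr at 37 C. Add CellTiter-Glo, wait 30 min at room temperature, read luminescence.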

[14] = MultiTox-Fluor Cytotoxicity Assay - LYMP1-002 - Dead Cells (AID 960);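 note: 0% = DMSO and 100% = tetraoctylammonium bromide; nearly all actives have a fitted effect of over 60% in size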
Procedure, shortened: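 Readout: fluorescence at 485/520 from cell-impermeant bis-AAF-R110 cleaved by proteases leaking from damaged cells. LYMP1-002 lymphoblastoid line, 16 hr compound treatment at 37 C, concentration-response in qHTS format; Hill-equation AC50 values.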

[15] = MultiTox-Fluor Cytotoxicity Assay - LYMP1-003 - Dead Cells (AID 961);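 note: 0% = DMSO and 100% = tetraoctylammonium bromide; nearly all actives have a fitted effect of over 70% in size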
Procedure, shortened: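 LYMP1-003 human lymphoblastoid cells (2500/well) exposed to compound 16 h at 37 C in complete medium; dead-cell protease read with bis-AAF-R110 fluorescence (Ex/Em 485/520) after 60 min at room temperature. Normalized to DMSO and 15 uM tetraoctylammonium bromide; AC50 from Hill fit.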

[16] = MultiTox-Fluor Cytotoxicity Assay - LYMP1-003 - Live Cells (AID 962);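 note: 0% = DMSO only and full loss = 92 µM tetraoctylammonium bromide; cytotoxic hits lower the live-cell protease signal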
Procedure, shortened: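 Readout: live-cell fluorescence (Ex/Em=405/510) from GF-AFC cleavage after 60 min MultiTox-Fluor reagent at room temperature. Lymphoblastoid LYMP1-003 cells, 16 hr compound treatment, 37 C. Concentration-response fitted to standard Hill equation for AC50.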

[17] = Cell Viability - LYMP1-003 - Assay at 40 hr (AID 964); note: series mostly up to about 92 µM; % is set by controls: 0 for no effect and ±100 for the full control effect; nearly all actives have a fitted effect of over 60% in size
Procedure, shortened: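 LYMP1-003 lymphoblastoid cells, 2500/well; 5 hr preincubation, 40 hr compound exposure, 37 C; CellTiter-Glo 30 min RT; luminescence; Hill-fit AC50. Positive control tetraoctylammonium bromide.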

[18] = Cell Viability - LYMP2-003 (AID 965);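 note: cells exposed to compounds for 24 h before reading; 0% = DMSO only and full effect = 92 µM tetraoctylammonium bromide; nearly all actives have a fitted effect of over 50% in size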
Procedure, shortened: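 Seed 2500 lymphoblastoid cells/well; incubate 5 hr, 37 C; add compounds; incubate 24 hr, 37 C; add CellTiter-Glo, 30 min RT; read luminescence. AC50 from Hill fit.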

[19] = Cell Viability - LYMP1-003 - Assay at 24 hr (AID 963);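 note: plate controls were DMSO only for no effect and tetraoctylammonium bromide positive control for full effect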
Procedure, shortened: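 CellTiter-Glo luminescence (intracellular ATP) read after 24 hr, 37 C compound exposure of 2500 LYMP1-003 human lymphoblastoid cells/well in complete medium; qHTS concentration series; AC50 via standard Hill equation.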

CNC(C)(C)Cc1ccccc1
inactive: outcome [1] | outcome [2]

COc1c2c(cc3c1OCO3)CCN(C)C2
inactive: activation [3] -5.25%

O=C(CCCN1CCC2(CC1)C(=O)NCN2c1ccccc1)c1ccc(F)cc1
inactive: outcome [1] | outcome [5] | outcome [2] | outcome [6] | outcome [7] | outcome [8] | outcome [9]
active: Potency [4] 6.31 µM

Clc1ccc(C(c2ccc(Cl)cc2)C(Cl)(Cl)Cl)cc1
inactive: outcome [1] | outcome [10] | outcome [2] | outcome [11] | outcome [12] | outcome [13] | Potency [14] | outcome [15] | outcome [16] | outcome [17] | outcome [18]

Nc1ccccc1C(=O)O
inactive: outcome [10] | outcome [11] | outcome [12] | outcome [13] | Potency [14] | outcome [15] | outcome [16] | outcome [19] | outcome [17] | outcome [18]
